Potency and outcome data for nine compounds are collected here from PubChem BioAssay (Tox21).

The target of assay [1] is Aryl hydrocarbon receptor (Homo sapiens) (UniProt P35869). Kind of assay: qHTS assay to identify small molecule that activate the aryl hydrocarbon receptor (AhR) signaling pathway (AID 743085).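 Note: HG2L7.5c1 human HepG2 liver cells with stably integrated DRE-driven firefly reporter; series mostly up to about 70 µM; nearly all actives have a fitted effect of over 15% in size.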 The procedure, abridged: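 24 h compound exposure, 37C, HepG2-derived HG2L7.5c1 cells with DRE-responsive luciferase. Readouts: fluorescence viability, then luminescence at room temperature after 30 min.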

Assay [2] in a line: qHTS assay to identify small molecule that activate the aryl hydrocarbon receptor (AhR) signaling pathway - cell viability counter screen (AID 743086). Note: nearly all actives have a fitted effect of over 45% in size. Note: potency is the fitted concentration of half-maximal effect. The procedure, abridged:
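HepG2-AhR-luc (HG2L7.5c1) cells, 4000/well, were preincubated 5 h at 37C, exposed to compound in qHTS format for 24 hr at 37C, then given CellTiter-Fluor for 30 min; viability was read as fluorescence in the reporter wells.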
Background: Quantitative high-throughput screening tests each substance at several concentrations.

The target of assay [3] is Peroxisome proliferator-activated receptor gamma (Homo sapiens) (UniProt P37231). Kind of assay: qHTS assay to identify small molecule antagonists of the peroxisome proliferator-activated receptor gamma (PPARg) signaling pathway (AID 743191; calls by dose curve; note: series mostly up to about 63 µM; nearly all actives have a fitted effect of over 30% in size). The procedure, abridged:
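GeneBLAzer PPARg UAS-bla HEK293H cells carrying a UAS-driven beta-lactamase reporter were plated at 3000 cells/well, preincubated 5 h at 37C, then given compound for 17 h at 37C; LiveBLAzer B/G FRET substrate was read after 1 h at room temperature.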

Assay [4] can be described thus: qHTS assay to identify small molecule antagonists of the peroxisome proliferator-activated receptor gamma (PPARg) signaling pathway - cell viability counter screen (AID 743194). Note: nearly all actives have a fitted effect of over 55% in size. Note: potency is the fitted concentration of half-maximal effect. The procedure, abridged: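 PPARg-UAS-bla HEK293H cells were plated, rested 5 h at 37 C, then treated with compounds plus rosiglitazone (50 nM final) for 17 h at 37 C; viability was then read by CellTiter-Glo luminescence after 30 min at room temperature.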

Assay [5] in a line: qHTS assay for small molecule agonists of the antioxidant response element (ARE) signaling pathway - cell viability counter screen (AID 743203; calls by dose curve; note: nearly all actives have a fitted effect of over 55% in size; note: potency is the fitted concentration of half-maximal effect). The procedure, abridged: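 ATP content via CellTiter-Glo luminescence served as the viability measure. Cells: ARE-bla HepG2, 2,000 per well. Exposure: 16 hrs, 37C/5% CO2.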
Assay [6] is described as follows: qHTS assay for small molecule activators of the heat shock response signaling pathway - cell viability counter screen (AID 743209). Note: nearly all actives have a fitted effect of over 50% in size. The procedure, abridged:
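Compounds dissolved in DMSO were added to overnight-plated HSE-bla HeLa cells and left 5 h at 37 C. Cell viability was quantified by luminescence using CellTiter-Glo.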

A short description of assay [7]: qHTS assay for small molecule activators of the heat shock response signaling pathway (AID 743210; active = well fitted activation curve with a large enough effect in the signal ratio in the repeat runs, with a control signal flat, not every such curve was filed as active; the % refers to the signal ratio; note: series mostly up to about 63 µM). An outline of the steps: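 Heat shock element–beta-lactamase HeLa reporter cells; qHTS with compounds for 5 h at 37 C; detection by FRET substrate fluorescence after 2.5 h at RT.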
Assay [8] can be described thus: qHTS assay to identify small molecule agonists of the peroxisome proliferator-activated receptor delta (PPARd) signaling pathway - cell viability counter screen (AID 743211). Note: nearly all actives have a fitted effect of over 55% in size. Note: potency is the fitted concentration of half-maximal effect. An outline of the steps:
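Luminescent ATP viability assay (CellTiter-Glo, 30 min RT) in UAS-bla HEK293H cells carrying the PPAR delta reporter construct, 3000 cells/well, after a 17 h compound treatment at 37 C.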

Assay [9] has as its target Peroxisome proliferator-activated receptor delta (Homo sapiens) (UniProt Q03181). Kind of assay: qHTS assay to identify small molecule agonists of the peroxisome proliferator-activated receptor delta (PPARd) signaling pathway (AID 743212; calls by dose curve). The procedure, abridged:
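Beta-lactamase reporter read by fluorescence (LiveBLAzer B/G FRET, 2 h, room temperature). Test agents, in DMSO, incubated at 37 C with PPARd-bla HEK293H cells.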

Assay [10] can be described thus: qHTS assay to identify small molecule antagonists of the peroxisome proliferator-activated receptor delta (PPARd) signaling pathway - cell viability counter screen (AID 743213). Note: nearly all actives have a fitted effect of over 50% in size. Note: potency is the fitted concentration of half-maximal effect. An outline of the steps: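 HEK293H cells with the PPARd UAS-bla reporter, co-treated 17 h at 37 C with compounds and L165041 (300 nM final), were lysed with CellTiter-Glo. Luminescence indicated viable cell content.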

Assay [11] addresses Peroxisome proliferator-activated receptor delta (Homo sapiens) (UniProt Q03181). Kind of assay: qHTS assay to identify small molecule antagonists of the peroxisome proliferator-activated receptor delta (PPARd) signaling pathway (AID 743215; active = well fitted inhibition curve with a large enough effect in the signal ratio in the repeat runs, not every such curve was filed as active; the % refers to the signal ratio;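 note: cells stimulated with agonist L165041 at 300 nM final during compound exposure; series mostly up to about 62 µM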). The procedure, abridged:
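Here, a reporter line (HEK293H, beta-lactamase under a UAS) measures PPARd signaling. Compounds are tested against agonist L165041 at 300 nM final concentration over 17 h at 37 C, with fluorescence read after substrate.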

In assay [12] the target is Bile acid receptor (Homo sapiens) (UniProt Q96RI1). The experiment in a line: qHTS assay to identify small molecule antagonists of the farnesoid-X-receptor (FXR) signaling pathway (AID 743217; active = well fitted inhibition curve with a large enough effect in the signal ratio in the repeat runs, not every such curve was filed as active; the % refers to the signal ratio). An outline of the steps: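 Test compounds are pin-transferred onto FXR-bla HEK 293T cells, then chenodeoxycholic acid is added at 50 uM final. After 16 h at 37 °C, LiveBLAzer B/G substrate is applied for 2 h at room temperature and fluorescence read.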

Assay [13] is described as follows: qHTS assay to identify small molecule agonists of the farnesoid-X-receptor (FXR) signaling pathway - cell viability counter screen (AID 743218). Note: nearly all actives have a fitted effect of over 45% in size. An outline of the steps:
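Quantitative HTS counter screen measuring ATP-based viability via CellTiter-Glo luminescence in HEK 293T cells carrying a UAS-driven beta-lactamase reporter, after 16 h compound exposure at 37 C.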

Assay [14] deals with Bile acid receptor (Homo sapiens) (UniProt Q96RI1). Kind of assay: qHTS assay to identify small molecule agonists of the farnesoid-X-receptor (FXR) signaling pathway (AID 743220; active = well fitted activation curve with a large enough effect in the signal ratio in the repeat runs, not every such curve was filed as active; the % refers to the signal ratio). The procedure, abridged:
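FXR-UAS-bla HEK 293T cells carrying a UAS-driven beta-lactamase reporter were plated for 5 h at 37C/5% CO2, then exposed to DMSO-dissolved Tox21 10K compounds for 16 h at 37C. A LiveBLAzer B/G FRET substrate was loaded for 2 h at room temperature before fluorescence reading.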

A short description of assay [15]: qHTS assay to identify small molecule antagonists of the farnesoid-X-receptor (FXR) signaling pathway - cell viability counter screen (AID 743221; active = well fitted cell-killing curve with a large enough effect in the repeat runs, not every such curve was filed as active; note: nearly all actives have a fitted effect of over 50% in size; note: potency is the fitted concentration of half-maximal effect). An outline of the steps:
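In GeneBLAzer FXR-UAS-bla HEK 293T cells stimulated with 50 uM chenodeoxycholic acid (final), compounds acted for 16 h at 37 C. Viability was assessed afterwards by CellTiter-Glo luminescence.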

Assay [16] has as its target Vitamin D3 receptor (Homo sapiens) (UniProt P11473). The experiment in a line: qHTS assay to identify small molecule agonists of the vitamin D receptor (VDR) signaling pathway (AID 743222; calls by dose curve). The procedure, abridged: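 Tox21 cell reporter format: VDR-bla line, 16 h compound exposure in 5% CO2 at 37C, then fluorescence intensity after 2 h with LiveBLAzer B/G FRET substrate.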

Assay [17] deals with Peroxisome proliferator-activated receptor gamma (Homo sapiens) (UniProt P37231). The experiment in a line: qHTS assay to identify small molecule agonists of the peroxisome proliferator-activated receptor gamma (PPARg) signaling pathway (AID 743094; active = well fitted activation curve with a large enough effect in the signal ratio in the repeat runs, not every such curve was filed as active; the % refers to the signal ratio). The procedure, abridged:
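Agonism was assessed in a beta-lactamase reporter system, HEK293H cells with a stably integrated UAS-bla construct under PPARg control; the 17 h treatment at 37C preceded a 1 h room-temperature FRET substrate read.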

The nature of assay [18]: qHTS assay for small molecule agonists of the antioxidant response element (ARE) signaling pathway (AID 743202; active = well fitted activation curve with a large enough effect in the signal ratio in the repeat runs, not every such curve was filed as active; the % refers to the signal ratio). An outline of the steps:
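Following a 16 h, 37 C exposure of reporter HepG2 cells (ARE-driven beta-lactamase, 2,000 cells/well) to compounds, FRET substrate was applied for 2 h at room temperature and fluorescence intensity recorded.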

For assay [19], the target named is Vitamin D3 receptor (Homo sapiens) (UniProt P11473). Kind of assay: qHTS assay to identify small molecule antagonists of the vitamin D receptor (VDR) signaling pathway (AID 743223; active = well fitted inhibition curve with a large enough effect in the signal ratio in the repeat runs, not every such curve was filed as active; the % refers to the signal ratio). An outline of the steps: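 Agonist 1alpha,25-dihydroxyvitamin D3 (3 nM in well) was added with each compound to VDR-bla cells preincubated 4 h. Cells stood 16 h at 37C, then FRET substrate 2 h at room temperature; fluorescence intensity recorded.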

Records with an inconclusive call do not appear. Unmarked numbers belong to inactive results. Calls of active or inactive are those of the source. Unless noted, calls come from the whole dose curve; as a rule, active = well fitted curve in the direction sought with a large enough effect in the repeat runs; inconclusive = weak or mixed curves; inactive = no such curve, though single readings can be large; an effect the other way counts as inactive or inconclusive.

Peroxisome proliferator-activated receptor delta (Homo sapiens), sequence (Q03181 whole entry, looked up): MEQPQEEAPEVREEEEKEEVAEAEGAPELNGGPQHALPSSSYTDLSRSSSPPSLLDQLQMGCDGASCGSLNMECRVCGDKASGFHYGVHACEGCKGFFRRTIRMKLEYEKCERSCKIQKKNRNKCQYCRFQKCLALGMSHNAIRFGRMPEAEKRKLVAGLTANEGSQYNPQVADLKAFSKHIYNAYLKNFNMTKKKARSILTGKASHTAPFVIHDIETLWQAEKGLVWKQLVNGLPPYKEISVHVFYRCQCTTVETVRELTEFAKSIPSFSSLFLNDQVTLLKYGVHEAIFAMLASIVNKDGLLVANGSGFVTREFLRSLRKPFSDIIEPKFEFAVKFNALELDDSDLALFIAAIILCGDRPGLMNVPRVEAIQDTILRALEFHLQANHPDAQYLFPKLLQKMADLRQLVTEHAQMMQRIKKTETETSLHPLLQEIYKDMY
Vitamin D3 receptor (Homo sapiens), sequence (P11473 whole entry, looked up): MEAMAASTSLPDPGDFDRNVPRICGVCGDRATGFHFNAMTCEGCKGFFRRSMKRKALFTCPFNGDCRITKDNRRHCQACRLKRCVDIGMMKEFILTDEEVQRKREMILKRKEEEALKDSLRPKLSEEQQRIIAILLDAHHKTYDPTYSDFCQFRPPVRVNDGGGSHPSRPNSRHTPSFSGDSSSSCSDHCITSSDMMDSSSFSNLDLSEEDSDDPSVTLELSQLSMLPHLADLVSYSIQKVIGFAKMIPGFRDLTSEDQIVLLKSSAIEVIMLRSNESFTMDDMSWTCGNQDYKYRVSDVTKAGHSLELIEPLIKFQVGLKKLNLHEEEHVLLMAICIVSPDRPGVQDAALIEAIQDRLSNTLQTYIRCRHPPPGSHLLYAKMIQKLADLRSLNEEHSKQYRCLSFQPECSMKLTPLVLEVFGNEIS
Peroxisome proliferator-activated receptor gamma (Homo sapiens), sequence (P37231 whole entry, looked up): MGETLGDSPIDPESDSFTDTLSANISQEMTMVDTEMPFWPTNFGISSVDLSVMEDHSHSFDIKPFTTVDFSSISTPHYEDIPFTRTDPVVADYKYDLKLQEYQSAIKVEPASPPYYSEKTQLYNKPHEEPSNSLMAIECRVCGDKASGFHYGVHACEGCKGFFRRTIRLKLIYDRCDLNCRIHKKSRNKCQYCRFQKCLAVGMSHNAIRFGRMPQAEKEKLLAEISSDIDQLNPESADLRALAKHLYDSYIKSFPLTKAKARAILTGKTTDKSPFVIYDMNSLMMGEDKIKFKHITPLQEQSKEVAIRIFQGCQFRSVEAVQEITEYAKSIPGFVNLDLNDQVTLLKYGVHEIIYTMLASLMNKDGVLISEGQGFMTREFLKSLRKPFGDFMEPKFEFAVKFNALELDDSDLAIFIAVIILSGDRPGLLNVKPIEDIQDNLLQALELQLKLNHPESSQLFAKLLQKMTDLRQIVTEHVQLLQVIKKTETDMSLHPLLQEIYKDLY
Bile acid receptor (Homo sapiens), sequence (Q96RI1 whole entry, looked up): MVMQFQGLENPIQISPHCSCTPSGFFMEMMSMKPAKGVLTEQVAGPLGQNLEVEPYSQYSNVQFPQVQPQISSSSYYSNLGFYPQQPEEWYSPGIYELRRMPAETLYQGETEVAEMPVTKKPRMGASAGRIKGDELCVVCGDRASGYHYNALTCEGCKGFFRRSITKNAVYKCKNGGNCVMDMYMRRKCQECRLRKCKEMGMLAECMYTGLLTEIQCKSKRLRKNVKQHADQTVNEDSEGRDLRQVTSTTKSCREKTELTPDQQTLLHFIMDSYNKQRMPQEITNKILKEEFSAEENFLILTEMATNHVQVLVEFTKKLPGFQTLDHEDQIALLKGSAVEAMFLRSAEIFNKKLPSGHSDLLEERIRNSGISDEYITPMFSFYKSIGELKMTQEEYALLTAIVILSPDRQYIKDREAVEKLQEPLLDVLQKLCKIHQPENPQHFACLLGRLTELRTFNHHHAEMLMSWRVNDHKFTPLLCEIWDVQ
Aryl hydrocarbon receptor (Homo sapiens), sequence (P35869 whole entry, looked up): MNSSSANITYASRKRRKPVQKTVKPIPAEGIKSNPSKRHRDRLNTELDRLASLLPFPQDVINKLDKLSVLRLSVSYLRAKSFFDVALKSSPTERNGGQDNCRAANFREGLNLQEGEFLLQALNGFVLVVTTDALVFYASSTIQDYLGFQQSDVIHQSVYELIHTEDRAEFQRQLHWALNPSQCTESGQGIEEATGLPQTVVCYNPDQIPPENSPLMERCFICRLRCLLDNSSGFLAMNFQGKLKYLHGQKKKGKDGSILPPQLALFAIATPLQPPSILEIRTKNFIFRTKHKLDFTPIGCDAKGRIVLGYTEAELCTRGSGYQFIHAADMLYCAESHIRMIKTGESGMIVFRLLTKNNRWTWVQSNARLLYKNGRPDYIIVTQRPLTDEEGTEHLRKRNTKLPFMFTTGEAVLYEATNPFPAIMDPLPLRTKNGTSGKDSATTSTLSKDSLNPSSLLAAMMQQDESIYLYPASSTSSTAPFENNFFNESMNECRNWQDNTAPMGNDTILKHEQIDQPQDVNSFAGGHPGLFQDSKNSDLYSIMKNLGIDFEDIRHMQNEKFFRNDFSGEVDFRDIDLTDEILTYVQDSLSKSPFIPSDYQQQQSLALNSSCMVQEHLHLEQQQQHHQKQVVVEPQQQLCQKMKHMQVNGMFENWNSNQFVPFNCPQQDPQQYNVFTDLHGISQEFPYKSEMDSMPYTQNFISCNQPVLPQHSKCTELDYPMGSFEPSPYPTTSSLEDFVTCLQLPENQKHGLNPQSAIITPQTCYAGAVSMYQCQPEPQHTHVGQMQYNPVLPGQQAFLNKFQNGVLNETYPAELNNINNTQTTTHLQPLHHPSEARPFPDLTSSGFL

For the compound `CCCCC1=NC2(CCCC2)C(=O)N1Cc1ccc(-c2ccccc2-c2nn[nH]n2)cc1`, the Potency result in assay [1], in assay [2], in [3], in [4], in assay [5] and in [6] was “inactive” in each case. Moreover, the Potency entry in [7], in assay [8], in [9], in assay [10], in [11] and in assay [12] was “inactive” in each case. Moreover, the Potency result in [13], in assay [14], in [15] and in [16] was “inactive” in each case.

Consider `CN1CCC(=C2c3ccccc3Sc3ccccc32)CC1`, for which the Potency result in assay [1], in assay [17], in [3], in assay [18], in assay [6] and in assay [7] was “inactive” in each case. Besides, the Potency entry in assay [9], in assay [11], in [12], in assay [14] and in assay [16] was “inactive” each time. The Potency in assay [2] was 29.8 µM (active); in [8], 26.6 µM (active). In assay [19], the compound was classed as inactive.

For the compound `CCC(C)(C)CC`, the Potency entry in [2], in [4], in [18], in assay [5] and in [15] was “inactive” each time. In assay [10], the Potency is 51.3 µM (active).

Turning to `NS(=O)(=O)c1ccc(N2CCCCS2(=O)=O)cc1`, the Potency entry in [4], in [18], in [5], in [7], in [8] and in assay [10] was “inactive” in each case. The Potency result in assay [12], in assay [13], in assay [14], in assay [15] and in assay [16] was “inactive” each time. Moreover, the result in assay [19] was inactive.

Turning to `CC1=CCCC(C)(C)C12CCC(C)O2` (stereo unspecified), the Potency entry in assay [2], in assay [5], in [6], in assay [7], in [8] and in assay [10] was “inactive” each time. In addition, the Potency result in assay [12] and in assay [14] was “inactive” in each case.

For `O[C@@H](COc1cccc2ncccc12)CN1CCN(C2c3ccccc3[C@@H]3[C@H](c4ccccc42)C3(F)F)CC1` (stereo partly specified), the Potency is 13.3 µM (active) in assay [4]; 15 µM (active) in assay [5]; 9.44 µM (active) in [8]; 23.7 µM (active) in assay [10]; 21.1 µM (active) in assay [15]. Further, the Potency entry in [6] and in [9] was “inactive” each time.

Turning to `Cc1ccc(C(=O)Oc2ccc(C(O)CNC(C)(C)C)cc2OC(=O)c2ccc(C)cc2)cc1` (stereo unspecified), the Potency entry in [4], in assay [7], in assay [14] and in assay [15] was “inactive” each time. In [8], the Potency was 29.8 µM (active).

Take `CC(C)Cc1ccc(C(C)C(=O)OCc2ccccn2)cc1` (stereo unspecified): the Potency result in assay [3], in [4], in [18], in assay [5], in [6] and in assay [7] was “inactive” in each case. The Potency result in [8], in [9], in assay [10], in assay [11], in assay [12] and in [13] was “inactive” in each case. In addition, the Potency entry in [14], in assay [15] and in assay [16] was “inactive” in each case. Besides, the outcome in [19] was inactive.

Consider `Nc1ccc([N+](=O)[O-])c(C(F)(F)F)c1`, for which the Potency entry in [3], in assay [4], in assay [18], in assay [5], in [6] and in assay [7] was “inactive” throughout. Also, the Potency result in assay [8], in assay [9], in assay [10], in assay [13], in assay [14] and in assay [15] was “inactive” each time.
